# Measurements from PubChem BioAssay (Tox21).
# Where “and” joins values, the source holds several entries; their conditions need not be identical. Equal values may be shown once. Inconclusive results are not listed. Calls of active or inactive are those of the source. The call rests on the fitted dose curve; in most records, active means well fitted cell-killing curve with a large enough effect in the repeat runs; inconclusive means weak or mixed curves, or effect the other way; inactive means flat fitted curve, though single readings scatter.
# Assay: Human pregnane X receptor (PXR) small molecule agonists, qHTS cell viability counter screen (AID 1346977); further: nearly all actives have a fitted effect of over 50% in size
# Conditions: PXR-Luc HepG2 viability, CellTiter-Fluor, 24 h; series mostly up to 92.4 µM; activity change, negative = cytotoxicity: at the top concentration
# Text: U.S. Tox21 Program National Center for Advancing Translational Sciences [NCATS] NIH Chemical Genomics Center [NCGC] U.S. Environmental Protection Agency [EPA] National Institutes of Environmental Health Sciences [NIEHS] National Toxicology Program [NTP] U.S. Food and Drug Administration [FDA] Tox21 Assay Overview: The human pregnane X receptor (hPXR) regulates the expression of several drug metabolizing enzymes and induction of these proteins is a major mechanism for developing drug resistance in cancer. One such key enzyme catalyzing the drug metabolism is cytochrome P450 3A4 (CYP3A4). Changes in CYP3A4 expression affect drug metabolism, thereby reducing the therapeutic efficacy and altering toxicological response to a drug and which finally causes adverse drug interaction. To screen Tox21 libraries for compounds that activate hPXR-mediated CYP3A4 gene expression, PXR-Luc HepG2 cells were used. Also cytotoxicity of the compounds was tested in parallel by measuring the cell viability using CellTiter-Fluor assay system in the same wells.
# Tox21 Assay Protocol Summary: PXR-Luc HepG2 cells were dispensed at 2,000 per well in 5uL of assay medium containing 5% charcoal-stripped FBS into white solid bottom 1536-well plates (Corning Life Sciences, Corning, NY) using a Multidrop Combi (Thermo Scientific, Waltham, MA) dispenser. The assay plates were incubated at 37 C and 5% CO2 for 5hr, and then 23nL of compounds dissolved in DMSO and positive control were transferred using a Pintool station (Wako, San Diego, CA). The assay plates were incubated at 37C and 5% CO2 for 24hr. For cytotoxicity read, after 23hr incubation at 37C, 1uL CellTiter-Fluor reagent (Promega Corporation, Madison, WI) was added to each well of the assay plates using Flying Reagent Dispenser (FRD, Aurora Discovery, San Diego, CA). After 1hr incubation at 37C and 5% CO2, the fluorescence signal was quantified using a ViewLux plate reader (PerkinElmer, Shelton, CT).
# On the % scale 0 is the no-effect control and ±100 the full control effect; potency means the concentration at half of the fitted maximal effect.
Compound,"activity change, negative = cytotoxicity",Potency
CCCCNS(=O)(=O)c1ccc(C)cc1,3.49% (inactive),
CN1CCN(Cc2cc(-c3ccc4[nH]c(=O)oc4c3)co2)[C@@H](c2ccc(F)cc2)C1,,46.7 µM (active)
[Cl][Pt-2]([Cl])([Cl])[Cl],0.372% (inactive),
NC(=O)c1cccc([N+](=O)[O-])c1,6.98% (inactive),
OC[C@H]1O[C@H](O[C@H]2O[C@H](CO)[C@@H](O)[C@H](O)[C@H]2O)[C@H](O)[C@@H](O)[C@@H]1O,0.545% (inactive),
O=C1c2ccccc2C(=O)N1SC1CCCCC1,,inactive
NC(=S)NC(N)=S,-5.6% (inactive),
O=[N+]([O-])c1ccc(F)c(Cl)c1,-0.485% (inactive),
O=[N+]([O-])c1cccc(C(F)(F)F)c1,3.18% (inactive),
CCOC(=O)c1ccc(C2CCC(NC[C@H](O)COc3ccc(O)c(NS(C)(=O)=O)c3)CC2)cc1 (stereo not given in full),,56.4 µM (active)
CCC(COC(=O)CCS)(COC(=O)CCS)COC(=O)CCS,15.8% (inactive),
CC1(C)CC(O)CC(C)(C)N1,-0.728% (inactive),
CC(C)(C)c1csc(-c2cc3cc(OCc4ccccc4CC(=O)O)ccc3o2)n1,,61.1 µM (active)
CCC(=O)C(=O)CC,2.14% (inactive),
Cc1c2ccccc2c(C)c2c1ccc1ccccc12,,61.1 µM (active)
COC(=O)c1ccccc1C,0.39% (inactive),
CC1=CCC(=C(C)C)CC1,5.3% (inactive),
Cc1c(C)c2c(c(C)c1OC(=O)c1cccnc1)CC[C@@](C)(CCC[C@H](C)CCC[C@H](C)CCCC(C)C)O2,5.63% [at 42.5 µM] (inactive),
CC(C)(C)CC(C)(C)c1ccc(Nc2ccc(C(C)(C)CC(C)(C)C)cc2)cc1,1.07% [at 8.39 µM] (inactive),
Cc1ccc(C(=O)O)cc1,3.8% (inactive),

Compound,"activity change, negative = cytotoxicity",Potency
COc1cccc2c1C(=O)c1c(O)c3c(c(O)c1C2=O)C[C@@](O)(C(C)=O)C[C@@H]3O[C@H]1C[C@H](N)[C@H](O)[C@H](C)O1,,1.09 µM (active) and 2.66 µM (active)
[Cu+],-6.01% (inactive),
Oc1ccccc1O,-12.9% (inactive),
CCCCOC(=O)CO,7.04% (inactive),
OC1CCC(C2CCCCC2)CC1 (stereo not given),2.53% (inactive),
Nc1ccc(Oc2ccc(Cl)cc2)cc1,-0.659% (inactive),
CCCNCCC,0.124% (inactive),
CCCCCCC1CCCC(=O)O1 (stereo not given),8.04% (inactive),
CC1(C)CCC[C@]2(C)[C@H]3CCO[C@]3(C)CC[C@@H]12,0.492% (inactive),
COc1cc(S(=O)(=O)O)c(C)cc1N=Nc1c(O)ccc2cc(S(=O)(=O)O)ccc12,,15.4 µM (active)
Cc1ccc(N/N=c2\c(=O)cc/c(=N\Nc3ccc(S(=O)(=O)O)cc3)c2=O)c(C)c1,,30.6 µM (active)
O=[N+]([O-])c1ccc(O)cc1C(F)(F)F,,48.6 µM (active)
c1ccc(SSc2ccccc2)cc1,-21.2% (inactive),
Cc1cc(C(C)(C)C)c(O)c(C)c1Cn1c(=O)n(Cc2c(C)cc(C(C)(C)C)c(O)c2C)c(=O)n(Cc2c(C)cc(C(C)(C)C)c(O)c2C)c1=O,-20.2% (inactive),
Cc1ccc(C(C)C)cc2c(C)ccc1-2,6.95% [at 42.5 µM] (inactive),
CCCCCC(C)OC(=O)COc1ccc(Cl)c2cccnc12 (stereo not given),-27.5% (inactive),
CCCCC(CC)CN1CN(CC(CC)CCCC)CC(C)(N)C1 (stereo not given),-26.1% [at 42.5 µM] (inactive),
COc1ccc2c(c1)c(CC(=O)OC/C=C(\C)CC/C=C(\C)CCC=C(C)C)c(C)n2C(=O)c1ccc(Cl)cc1,0.0297% [at 42.5 µM] (inactive),
CC(C(=O)O)c1ccc2c(c1)[nH]c1ccc(Cl)cc12 (stereo not given),2.72% [at 42.5 µM] (inactive),
CCC(C)(CCC(C)C)C(=O)[O][Sn]([CH3])([CH3])[O]C(=O)C(C)(CC)CCC(C)C (stereo not given),-0.509% (inactive),
